# Measurements taken from PubChem BioAssay (EPA / NIEHS).
# Active and inactive are the calls of the source. Rule for the calls: active = hit-call score of the fitted dose curve at least 0.9, where 1 is the maximum; inconclusive = response in the unintended direction; inactive = score below 0.9.
# Test: CPHEA_Stoker_NIS_Cytotoxicity: Cytotoxicity Assessment for CPHEA's Radioactive Iodide Uptake (RAIU) Assay for Sodium/Iodide Symporter (NIS) Inhibition, Stoker and Laws Labs (AID 2283897);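 for AC50: active means loss of ATP signal versus DMSO meaning cytotoxicity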
# How it was run: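 hNIS-HEK293T-EPA cells, human NIS expressed in HEK293T, treated 2 h with chemicals (0.001–100 uM, 0.5% final DMSO). ATP content read by CellTiter-Glo luminescence; loss of signal analysed relative to DMSO.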
Compound,AC50,outcome
CC[C@H](C)[C@H]1O[C@]2(C=C[C@@H]1C)C[C@@H]1C[C@@H](C/C=C(\C)[C@@H](O[C@H]3C[C@H](OC)[C@@H](O[C@H]4C[C@H](OC)[C@@H](NC)[C@H](C)O4)[C@H](C)O3)[C@@H](C)/C=C/C=C3\CO[C@@H]4[C@H](O)C(C)=C[C@@H](C(=O)O1)[C@]34O)O2,23 µM (active),
O=[N+]([O-])c1cc(C(F)(F)F)c(Cl)c([N+](=O)[O-])c1Nc1ncc(C(F)(F)F)cc1Cl,19.6 µM (active),
C=C(C)[C@H]1Cc2c(ccc3c2O[C@@H]2COc4cc(OC)c(OC)cc4[C@@H]2C3=O)O1,,inactive
CCOP(=S)(OCC)OC(Cl)C(Cl)(Cl)Cl (stereo unspecified),,inactive
C#CCC1=C(C)C(OC(=O)C2C(C=C(C)C)C2(C)C)CC1=O (stereo unspecified),,inactive
COc1cccc(C(=O)NN(C(=O)c2cc(C)cc(C)c2)C(C)(C)C)c1C,,inactive
CSc1nc(NC(C)C)nc(NC(C)C)n1,,inactive
CCC(=O)Nc1ccc(Cl)c(Cl)c1,,inactive
CCCSP(=O)(OCC)Oc1ccc(Br)cc1Cl (stereo unspecified),,inactive
CCOP(=S)(OCC)SCCSCC,,inactive
Nc1c(Cl)cc([N+](=O)[O-])cc1Cl,,inactive
CCCCSP(=O)(SCCCC)SCCCC,,inactive
CON=C(C(=O)OC)c1ccccc1CON=C(C)c1cccc(C(F)(F)F)c1,,inactive
Cc1cc(C2CC2)nc(Nc2ccccc2)n1,,inactive
CCOP(=S)(OCC)Oc1ccc2c(C)c(Cl)c(=O)oc2c1,27.7 µM (active),
N#CSCSC#N,41.4 µM (active),

Compound,AC50,outcome
C[Si](Cn1cncn1)(c1ccc(F)cc1)c1ccc(F)cc1,,inactive
CC(COc1ccc(Oc2ccccc2)cc1)Oc1ccccn1 (stereo unspecified),,inactive
CC(C)N(C(=O)SCC(Cl)=C(Cl)Cl)C(C)C,39.8 µM (active),
CCCCOC(=O)[C@@H](C)Oc1ccc(Oc2ccc(C#N)cc2F)cc1,,inactive
CCCCN(CC)c1c([N+](=O)[O-])cc(C(F)(F)F)cc1[N+](=O)[O-],,inactive
CCC(CC)Nc1c([N+](=O)[O-])cc(C)c(C)c1[N+](=O)[O-],,inactive
CSC1=N[C@@](C)(c2ccccc2)C(=O)N1Nc1ccccc1,,inactive
CCOC(=O)COc1cc(-c2nn(C)c(OC(F)F)c2Cl)c(F)cc1Cl,,inactive
CCCOCC(=Nc1ccc(Cl)cc1C(F)(F)F)n1ccnc1,38.1 µM (active),
FC(F)C(F)(F)OCC(Cn1cncn1)c1ccc(Cl)cc1Cl (stereo unspecified),,inactive
CCOP(=S)(OCC)Oc1ccc([N+](=O)[O-])cc1,,inactive
CCOP(=S)(Oc1cnc(C(C)(C)C)nc1)OC(C)C (stereo unspecified),,inactive
COP(=O)(OC)OC(Br)C(Cl)(Cl)Br (stereo unspecified),,inactive
CC(C)=CC1C(C(=O)OCN2C(=O)C3=C(CCCC3)C2=O)C1(C)C (stereo unspecified),35.4 µM (active),
CC1(C(=O)Nc2ccc(O)c(Cl)c2Cl)CCCCC1,,inactive
